Sampled rows, rich in hits. Any-hit rate of the full collection: about 3.6%.
15-hLO inh: inhibitors of human 15-lipoxygenase (ALOX15) | Potency, µM (doses to about 57.1 µM), usual class: inhibitors | 74,000 compounds, 1.4% hits | purified 15hLO-1, xylenol orange hydroperoxide absorbance | P16050; also: nearly all actives have a fitted effect of over 55% in size
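Quantitative HTS in 25 mM Hepes pH 7.5 containing 0.01% Triton X-100: human 15hLO-1 at 40 nM, arachidonic acid at 50 uM, 6 min turnover. Product quantified via ferrous oxidation/xylenol orange, 573:405 nm absorbance ratio.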
Hsp90 Hop PPI: changes Hsp90-Hop TPR2A binding signal, up or down; 71,000 compounds, 0.44% hits; Potency, µM (titrated, usually from 57 µM); AlphaScreen TPR2A-His6 binding biotin-Hsp90 C-terminal peptide; active = well fitted curve in either direction with a large enough effect; inconclusive = small, poorly fitted or top-dose-only effect, or another doubt
Tau fil binding: tau filament binding. recombinant tau filaments, thioflavin S fluorescence, 15 h; filaments grown with octadecylsulfate alongside compound. Potency, µM (doses to about 57.1 µM). 71,000 compounds, 2% hits. AID 596;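 also: actives lower thioflavin S fluorescence by blocking filaments or displacing dye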
Target sequence (P10636 whole entry, looked up): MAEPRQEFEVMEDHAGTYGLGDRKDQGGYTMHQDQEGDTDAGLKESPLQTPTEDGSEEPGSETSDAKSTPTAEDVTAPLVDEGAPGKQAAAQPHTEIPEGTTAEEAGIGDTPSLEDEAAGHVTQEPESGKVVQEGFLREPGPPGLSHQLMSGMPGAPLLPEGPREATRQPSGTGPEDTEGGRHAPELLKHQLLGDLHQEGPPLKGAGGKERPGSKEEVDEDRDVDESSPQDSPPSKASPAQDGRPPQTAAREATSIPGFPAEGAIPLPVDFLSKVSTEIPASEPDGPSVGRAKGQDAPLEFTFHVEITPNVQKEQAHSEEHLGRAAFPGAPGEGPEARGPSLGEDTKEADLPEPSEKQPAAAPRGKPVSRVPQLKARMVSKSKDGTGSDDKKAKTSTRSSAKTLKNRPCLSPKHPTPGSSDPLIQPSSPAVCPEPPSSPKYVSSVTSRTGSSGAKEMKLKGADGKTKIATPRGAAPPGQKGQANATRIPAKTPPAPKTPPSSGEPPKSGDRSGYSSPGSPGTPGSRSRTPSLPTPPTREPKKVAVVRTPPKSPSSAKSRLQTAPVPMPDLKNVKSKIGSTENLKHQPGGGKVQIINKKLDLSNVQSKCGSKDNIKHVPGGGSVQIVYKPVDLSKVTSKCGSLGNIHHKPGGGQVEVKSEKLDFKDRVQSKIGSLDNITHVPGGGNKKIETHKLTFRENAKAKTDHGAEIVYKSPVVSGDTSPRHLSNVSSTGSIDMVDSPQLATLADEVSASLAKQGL
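ThS-based fibril read: tau 1 uM final, inducer ODS 30 uM final, 37 C for 15 h, ex 450/em 510 nm.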
CRE-bla Fsk: CRE-bla signaling modulation under forskolin stimulation. 71,000 compounds, 2.5% hits. Potency, µM (titrated, usually from 38.2 µM), usual class: activators. CHO CRE-bla reporter (cAMP response element driving beta-lactamase), forskolin EC10, beta-lactamase ratio; active = well fitted activation curve with a large enough effect in the signal ratio, with a control signal flat, not every such curve was filed as active; inconclusive = small, poorly fitted or top-dose-only effect, or effect the other way, or a change in a side signal; the % refers to the signal ratio
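Cells were plated overnight at 37 °C, exposed to compound titrations plus EC10 NKH 477 for 3 h, then given CCF4 dye for 2 h at room temperature. Blue/green (460/530 nm) ratio was converted to %Activity and AC50 values calculated.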
IkB sig inh: inhibitors of IkB signaling in ABC-DLBCL cells | ABC-DLBCL IkBa-CBG/CBR dual luciferase ratio, 4 h; response scale: scaled: untreated 0%, proteasome inhibitor 100% | Potency, µM (series often up to 57.1 µM) | 110,000 compounds, 0.04% hits | AID 445; active = well fitted curve in the direction sought with a large enough effect in the signal ratio, not every such curve was filed as active; inconclusive = small, poorly fitted or top-dose-only effect, or a change in a side signal; the % refers to the signal ratio;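 also: the direction sought is a rising ratio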
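Luminescence ratio of IκBα-fused green versus native red beetle luciferase in OCI-Ly3 cells, 4 h post-doxycycline with compound; red signal alone, scaled from basal (0%) to zero light (-100%), flagged nonspecific or cytotoxic effects.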
CHO via 24h: cytotoxicity in CRE-bla CHO cells at 24 h; shares compounds with CRE-bla Fsk; CRE-bla CHO viability, ATP luminescence, 24 h; activity, negative = viability loss, % at 46.1 µM; 120 tested, under 10 active; AID 905
CHO tox 40h: CHO cell toxicity at 40 h by ATP luminescence; shares compounds with CRE-bla Fsk; CRE-bla CHO viability, ATP luminescence, 40 h; Potency, µM, hits mostly inhibitors; 120 tested, under 10 active
CREB luc CRC: confirmation of CRE signaling potentiators in HEK293 CREB reporter cells; AID 907; shares compounds with CRE-bla Fsk; HEK293 CRE-luc2P, NKH477 EC10 potentiation, luminescence, 4 h; Potency, µM (doses to about 38.3 µM), actives largely listed as activators; 120 compounds, 80% hits
Each line names hits and unclear results; the compound was inactive in the other large screens (follow-up assays come after a bar, where shown); ! = not confirmed by another sample. Unless noted, calls follow the shape of the dose curve; as a rule, active = well fitted curve in the direction sought with a large enough effect; inconclusive = small, poorly fitted or top-dose-only effect, or another doubt; inactive = no such curve, though single readings can be large; an effect the other way counts as inactive or inconclusive.

COC(=O)CSc1nc2c(cnn2-c2ccc(F)cc2)c(=O)[nH]1	none (no result: 15-hLO inh, Hsp90 Hop PPI, Tau fil binding, CRE-bla Fsk)
C[C@@H](SCc1ccccc1)C(=O)O	none
CCn1c2ccccc2c2cc(Nc3cc(C)nc4ncnn34)ccc21	CRE-bla Fsk 0.794µM, IkB sig inh inconclusive | CHO via 24h inactive | CHO tox 40h inconclusive | CREB luc CRC inactive
O=S(=O)(Nc1ccc(-c2cn3ccsc3n2)cc1)c1ccc2c(c1)OCCO2	CRE-bla Fsk inconclusive, IkB sig inh inconclusive
CCNc1nc(NC(C)C)nc(Nn2cnnc2)n1	none
c1nc2sc3c(c2c2nnnn12)CCCC3	Hsp90 Hop PPI inconclusive, CRE-bla Fsk inconclusive, IkB sig inh inconclusive
Cc1ccc(C)c(NC(=O)C(NS(=O)(=O)c2ccc3c(c2)CCC(=O)N3)c2ccccc2)c1 (stereo unspecified)	none (no result: 15-hLO inh, Hsp90 Hop PPI, Tau fil binding, CRE-bla Fsk)
Cc1csc(Sc2nc3c(c(=O)[nH]c(=O)n3C)n2Cc2ccccc2Cl)n1	none
COc1ccc(N2CCN(C(=O)CCn3cnc4onc(-c5ccc(F)cc5)c4c3=O)CC2)cc1	none (no result: 15-hLO inh, Hsp90 Hop PPI, Tau fil binding, CRE-bla Fsk)
CCOC(=O)C1=C(CN2CCC(C)CC2)NC(=O)NC1c1ccc(Cl)cc1 (stereo unspecified)	Tau fil binding 16µM, CRE-bla Fsk 13µM | CHO via 24h inactive | CHO tox 40h inactive | CREB luc CRC 13µM
COc1ccc(C2c3c(oc4ccccc4c3=O)C(=O)N2CCN2CCOCC2)cc1OC (stereo unspecified)	none | CHO via 24h inactive | CHO tox 40h inactive | CREB luc CRC 14.1µM
CCc1cc2c(cc3c(=O)n(CC(=O)NCc4cc(Br)ccc4OC)ncn32)s1	none (no result: 15-hLO inh, Hsp90 Hop PPI, Tau fil binding, CRE-bla Fsk)
CCCN1Cc2cccc(C(=O)Nc3ccc(N4CCN(CC)CC4)cc3)c2C1=O	CRE-bla Fsk 3.98µM | CHO via 24h inactive | CHO tox 40h inactive | CREB luc CRC 7.94µM
N=c1c(C(=O)NCc2ccc(F)cc2)cc2c(=O)n3ccccc3nc2n1Cc1ccco1	Tau fil binding inconclusive, CRE-bla Fsk inconclusive
Cc1nn(-c2ccc(Cl)cc2)c2sc(C(=O)N3CCN(c4ccccn4)CC3)cc12	none | CHO via 24h inactive | CHO tox 40h inactive | CREB luc CRC 1.41µM
O=C(Cc1ccccc1)Nc1nc2ccc(Cl)cc2c2nc(-c3ccco3)nn12	15-hLO inh inconclusive, CRE-bla Fsk inconclusive | CHO via 24h inactive | CHO tox 40h inactive | CREB luc CRC inconclusive
O=C(CSc1nc2c([nH]c3ccccc32)c(=O)n1-c1ccccc1)N1CCCCC1	none (no result: 15-hLO inh, Hsp90 Hop PPI, Tau fil binding, CRE-bla Fsk)
COCCn1c(=N)c(C(=O)NCc2ccco2)cc2c(=O)n3ccccc3nc21	CRE-bla Fsk inconclusive
Cc1cc(N2CCN(S(=O)(=O)c3ccc4c(c3)OCCO4)CC2)n2ncnc2n1	CRE-bla Fsk 5µM | CHO via 24h inactive | CHO tox 40h inactive | CREB luc CRC 13µM
COc1cc(-c2cc(=O)c3ccccc3o2)ccc1O	Tau fil binding inconclusive, CRE-bla Fsk 2µM | CHO via 24h inactive | CHO tox 40h inconclusive | CREB luc CRC 3.16µM
COc1cccc(N2CC(NC(=O)c3ccc(S(=O)(=O)N4CCCCC4)cc3)CC2=O)c1 (stereo unspecified)	none (no result: 15-hLO inh, Hsp90 Hop PPI, Tau fil binding, CRE-bla Fsk)
COc1cc(C2=NOC(C(=O)N3CCN(c4ccc(F)cc4)CC3)C2)cc(OC)c1OC (stereo unspecified)	CRE-bla Fsk 0.63µM, IkB sig inh inconclusive | CHO via 24h inactive | CHO tox 40h inactive | CREB luc CRC 4µM
CC1=C(C(=O)Nc2c(C)cc(C)cc2C)C2(CCN(C(C)C)CC2)OC1=O	none (no result: 15-hLO inh, Hsp90 Hop PPI, Tau fil binding, CRE-bla Fsk)
Cc1ccccc1-c1ccc2ncnc(NCc3cccnc3)c2c1	none
COC(=O)Nc1nc2ccc(C(=O)c3cccs3)cc2[nH]1	Tau fil binding inconclusive, CRE-bla Fsk 0.0794µM, IkB sig inh inconclusive | CHO via 24h inconclusive | CHO tox 40h inactive | CREB luc CRC inconclusive
CCn1c2ccccc2c2nnc(SCN3C(=O)c4ccccc4C3=O)nc21	15-hLO inh inconclusive, CRE-bla Fsk inconclusive | CHO via 24h inactive | CHO tox 40h inactive | CREB luc CRC 2µM
COc1ccc(OC)c(NC(=O)c2cn(C)c(=O)c3cc(OC)c(OC)cc23)c1	CRE-bla Fsk 0.79µM | CHO via 24h inactive | CHO tox 40h inactive | CREB luc CRC 4µM
CC1=C(C(=O)Nc2ccccc2)C(c2ccncc2)n2nc(SCc3ccccc3F)nc2N1 (stereo unspecified)	none (no result: 15-hLO inh, Hsp90 Hop PPI, Tau fil binding, CRE-bla Fsk)
Cn1c(/C(C#N)=C/C2CC=CCC2)nc2ccccc21 (stereo unspecified)	none | CHO via 24h inactive | CHO tox 40h inactive | CREB luc CRC 16µM
Cc1ccc2c(c1)c1nc3ccccc3nc1n2CCN1CCOCC1	CRE-bla Fsk 1.26µM | CHO via 24h inactive | CHO tox 40h inconclusive | CREB luc CRC 3.98µM
COCCCn1c(=N)c(S(=O)(=O)c2ccccc2)cc2c(=O)n3cccc(C)c3nc21	none (no result: 15-hLO inh, Hsp90 Hop PPI, Tau fil binding, CRE-bla Fsk)
COc1ccc(-n2c(N)c(C(=O)NCc3ccco3)c3nc4ccccc4nc32)c(OC)c1	CRE-bla Fsk inconclusive

Source: PubChem (National Center for Advancing Translational Sciences (NCATS))
